Laboratory results from PubChem BioAssay AID434992 (The Scripps Research Institute Molecular Screening Center, 2010).
Calls of active or inactive are those of the source. The rule behind the calls is not given here.

Assay: PubChem AID 434992
Conditions: HT29 viability, CellTiter-Glo ATP luminescence; series mostly up to 40 µM

FC(F)(F)c1ccc2c(c1)Nc1ccccc1S2
outcome: inactive
